# LMP1 NFkB inh – EBV LMP1-driven NF-kappaB luciferase reporter inhibitors, primary screen, cell-based, luminescence, single point; LMP1-induced NF-kappaB luciferase reporter cells; inhibition, % at 12.5 µM; 350,000 tested, 0.69% active; in the data active = inhibition above about 41%;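 note: 0% = neutral control wells and 100% = reference inhibitor control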
# HSP90 refold inh – HSP90 inhibitors, primary screen, cell lysate, luminescence; Heat shock protein HSP 90 (rabbit reticulocyte lysate; luciferase refolding); Rabbit reticulocyte lysate, luciferase refolding luminescence, 3 h; inhibition, % at 5.6 µM; 290,000 tested, 0.91% active;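 active = inhibition above the screen-wide mean plus 3 SD, computed separately per campaign, cut at about 16% in these data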;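 note: 0% = DMSO wells and 100% = 60 µM geldanamycin wells; inhibitors lower the luminescence because luciferase stays unfolded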
# aDG glyco act – activators of alpha-DG glycosylation, primary screen, uHTS, Pro5-aDG cells, AlphaScreen | alpha-DG glycosylation AlphaScreen (IIH6); 0% Pro5, 100% B10-LARGE cell signal | activation, % at 10 µM | 360,000 tested, 0.22% active;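 active = activation of at least 8% versus controls, or a plate z-score of at least 8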;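 note: Pro5 are CHO cells carrying HIG-tagged alpha-DG that lacks glycosylation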
# TWEAK-Fn14 inh – inhibitors of TWEAK-Fn14 signaling, primary screen, luciferase reporter cells, uHTS; inhibition, % at 10 µM; 360,000 tested, 2% active; TWEAK-stimulated Fn14 reporter cells, luciferase luminescence, 8 h; in the data active = inhibition above about 50%
# LGR2 inh – inhibitors of bursicon-induced LGR2 CRE-luciferase signal, primary screen, cell-based, HEK293, CRE-luciferase reporter, bursicon stimulation | 380,000 tested, 0.35% active | bursicon-stimulated, 4 h | AID 720647, 2013 | inhibition, % at 9.99 µM | Drosophila bursicon receptor LGR2 (rickets);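 active = drop in luminescence signal, shown as inhibition above about 50% in the replicate tests, limit read from the data, passing the limit was not always enough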;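 note: agonist challenge used bursicon conditioned medium at about half maximal strength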
# TROY signal inh – inhibitors of TROY-driven NF-kB signaling, primary screen, Q293 LMP1-TROYcd cells, NF-kB luciferase, uHTS | inhibition, % at 10 µM | 360,000 tested, 0.98% active | Q293 LMP1-TROYcd NF-kB luciferase reporter, 4 h | AID 1347056, 2019;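 active = compounds whose plate-normalised and pattern-corrected inhibition of the luciferase reporter signal at the single screening dose is 50% or more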
# * hit, by the source's call; ? = inconclusive; · = no result shown. Rows were chosen to be rich in hits. Some 2.6% of all compounds tested hit in one or more screens of this group.
SMILES,LMP1 NFkB inh,HSP90 refold inh,aDG glyco act,TWEAK-Fn14 inh,LGR2 inh,TROY signal inh
CC(=O)c1c(C)[nH]c(C(=O)COc2cc(C)ccc2C(C)C)c1C,31,4,5,64*,·,48
O=C(O)CCn1cc(/C=C\C(=O)c2ccc(Cl)cc2)c(-c2cccc(Br)c2)n1,-6,-6,0,64*,11,21
COC(=O)c1ccc(COc2ccc(C)c(C)c2)o1,-18,17*,0,-31,-113,-52
COc1ccc(/C=N/Nc2cc(C)nc3ccc(OC)cc23)c(OC)c1,70*,0,0,86*,103*,82*
COc1ccc(N/N=C(\C#N)C(N)=O)cc1,1,0,0,-39,6,1
CC(C)c1nnc(NC(=O)CCc2ccccc2)s1,-2,5,0,-5,-24,-26
NCC[C@H]1CC[C@H](NS(=O)(=O)Cc2ccccc2)[C@@H](CO)O1,·,·,·,·,89*,·
CC(C)c1ccc(OCc2nc(-c3ccccn3)no2)c(Br)c1,-32,-3,0,38,·,7
COc1cc(/C=C2\C(=O)N(c3ccc(NC(C)=O)cc3)N=C2c2ccccc2)ccc1O,9,16*,0,7,-3,-17
CCC(=O)N(C)C[C@@H]1Oc2cc(C3=CCCCC3)ccc2S(=O)(=O)N([C@@H](C)CO)C[C@@H]1C,·,·,·,·,16,·
COC(=O)c1c(C)oc2ccc(N(C(=O)c3ccncc3)S(=O)(=O)c3ccc(C)cc3)cc12,26,3,0,56*,·,59*
O=C(Nc1nnc(-c2cccs2)o1)c1cccc(C(F)(F)F)c1,?,3,0,101*,17,9
Cc1cc(N/N=C/c2ccc(O)cc2O)nc(-c2ccccc2O)n1,-2,-2,0,65*,·,20
O=C(CCCN1CCC(O)(c2cccc(C(F)(F)F)c2)CC1)c1ccc(F)cc1,5,·,0,-6,10,9
CCNC(=O)OCCC12CC3CC(CC(C3)C1)C2,3,1,0,-16,-15,-21
COCCn1c(=NC(=O)c2ccc(S(=O)(=O)N3CCOCC3)cc2)sc2cc(S(N)(=O)=O)ccc21,-5,4,0,-2,4,7
COCC(=O)Nc1ccc2c(c1)OC[C@@H](C)N(C(=O)c1ccccn1)C[C@@H](C)[C@H](OC)CN(C)C2=O,·,·,·,·,0,·
C(/C=C/c1ccccn1)=C\c1ccccc1,0,·,0,-5,76*,-6
Cc1ccc(C)c(NC(=O)CSc2nc(N)c(NC(=O)c3cccs3)c(=O)[nH]2)c1,0,-6,0,11,7,6
Cc1ccccc1Oc1nc(-c2ccccn2)nc2ccccc12,8,-1,2.1*,-29,-10,-52
Cc1ccc(-c2noc(CCC(=O)NCC3CCCO3)n2)cc1 (stereo not drawn),7,2,0,15,·,-26
CCCNC(=O)[C@@H]1[C@@H](CO)[C@@H]2Cn3c(cccc3=O)[C@@H]2N1Cc1cccc(F)c1,·,·,·,·,15,·
COCCn1c(SCc2ccc(C(=O)OC)o2)nnc1-c1c[nH]c2ccccc12,47*,1,0,-19,16,3
O=C(Nc1ccccc1N1CCN(C(=O)c2ccc(Cl)cc2)CC1)c1cc2ccccc2o1,-18,-1,0,21,·,-26
Cc1nonc1NC(=O)CSc1nc(C23CC4CC(CC(C4)C2)C3)nc2ccccc12,-19,1,1,66*,13,-5
SMILES,LMP1 NFkB inh,HSP90 refold inh,aDG glyco act,TWEAK-Fn14 inh,LGR2 inh,TROY signal inh
O=C(O)c1cc(-c2ccc3c(c2)OCCO3)n[nH]1,10,-3,0,-3,-11,4
Cc1cc(C)c2nc(N3CCOCC3)c(C#N)cc2c1,2,-6,0,-4,-5,5
CCOC(=O)c1c(C)n(-c2ccc(C)cc2)c2c(C(C(C)=O)C(=O)O)c(Br)c(O)c(O)c12 (stereo not drawn),-6,-3,1,4,2,0
O=C(NCc1ccccc1)C(=O)Nc1nc(C23CC4CC(CC(C4)C2)C3)cs1,-16,6,0,32,-3,9
CCc1ccc(OCc2nc(-c3ccccn3)no2)c(Br)c1,-33,14,0,59*,·,45
CO[C@H]1CN(C)C(=O)c2cc(NS(C)(=O)=O)ccc2OC[C@H](C)N(Cc2cccnc2)C[C@H]1C,·,·,·,·,14,·
O=C(O)c1ccc(N/N=C/c2ccncc2)cc1,3,6,0,35,1,1
COc1cccc(/C=c2\s/c(=C\C(=O)C(C)(C)C)[nH]c2=O)c1,-6,-5,0,56*,0,15
Cc1occc(=O)c1OC(=O)Nc1ccc(Cl)c(Cl)c1,17,4,0,59*,28,36
CCCNC(=O)Nc1ccc2c(c1)C(=O)N(C)C[C@H](OC)[C@@H](C)CN(C(=O)CC)[C@@H](C)CO2,·,·,·,·,-12,·
COc1cc(OC)cc(-c2nnc(Nc3nc4c(F)cccc4s3)o2)c1,1,5,0,0,·,-2
NNc1nc2ccccc2c(=O)n1Cc1ccccc1,-9,7,0,74*,-36,-53
O=C(NC(=S)Nc1ccc(CN2CCOCC2)cc1)c1ccc(-c2ccc(Cl)cc2)o1,·,-1,·,·,1,·
COC(=O)C[C@@H]1CC[C@H]2[C@H](COc3ccc(NC(=O)C4CCOCC4)cc3C(=O)N2C)O1,·,·,·,·,0,·
O=c1cnnc(N/N=C/c2ccccn2)[nH]1,76*,-1,0,-7,29,20
CCN(C[C@H]1[C@@H](c2ccc(-c3ccccc3F)cc2)[C@@H](CO)N1C(C)=O)C(C)=O,·,·,·,·,-6,·
CC(/C=C1\SC(=S)N(CC(=O)O)C1=O)=C\c1ccccc1,-8,-5,0,-2,8,-32
Cc1nc2ccc(F)cc2cc1C(=O)Nc1ccc(Cl)c(Cl)c1,14,-1,0,51*,3,-7
O=C1C(=Cc2ccncc2)CCCc2ccccc21,7,·,1,12,5,-6
CCOC(=O)Cc1csc(N/N=C/c2ccc(Cl)cc2)n1,49*,9,0,3,-6,-50
CCS(=O)(=O)NCC[C@@H]1CC[C@H](NC(=O)Cc2ccccn2)[C@@H](CO)O1,·,·,·,·,-7,·
CO[C@@H]1CN(C)C(=O)c2cc(NS(=O)(=O)c3ccccc3)ccc2OC[C@H](C)N(Cc2ccccn2)C[C@@H]1C,·,·,·,·,4,·
